Experimental data from PubChem BioAssay (Tox21).
Values joined by “and” are separate entries in the source; they are usually repeats but may differ in a detail not shown here. Identical values can stand only once. Results filed as inconclusive are left out. A structure can be active in one record and inactive in another. Active and inactive are the calls of the source. Unless noted, calls come from the whole dose curve.

Tests used:
[1] = qHTS assay to identify small molecule antagonists of the sonic hedgehog signaling (Shh) pathway (AID 1259369); note: nearly all actives have a fitted effect of over 45% in size; note: potency is the fitted concentration of half-maximal effect
Outline: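 Stable Gli1-Luc reporter NIH/3T3 clone; quantitative HTS in stimulated mode with conditioned medium. Luminescence measured after 24hr compound treatment at 37 C.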

[2] = target: Estrogen receptor beta (Homo sapiens) (UniProt Q92731); experiment: qHTS assay to identify small molecule agonists of the estrogen receptor beta (ER-beta) signaling pathway (AID 1259377; active = well fitted activation curve with a large enough effect in the signal ratio in the repeat runs, not every such curve was filed as active; the % refers to the signal ratio)
Outline: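 ER-beta-UAS-bla HEK293T cells in medium with 2% charcoal-stripped FBS were exposed to compounds for 16 h at 37C. Beta-lactamase reporter activity was read as fluorescence after 2 h with LiveBLAzer B/G FRET substrate at room temperature.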

[3] = target: Estrogen receptor beta (Homo sapiens) (UniProt Q92731); experiment: qHTS assay to identify small molecule antagonists of the estrogen receptor beta (ER-beta) signaling pathway (AID 1259378; active = well fitted inhibition curve with a large enough effect in the signal ratio in the repeat runs, not every such curve was filed as active; the % refers to the signal ratio)
Outline: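 ER-beta-UAS-bla HEK293T (GripTite) cells in 2% charcoal-stripped FBS medium were preincubated 6 hr at 37C, dosed with compound, then stimulated with 1 nM E2 (final) for 16 hr; beta-lactamase reporter read by B/G FRET fluorescence after 2 hr substrate loading.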

[4] = qHTS assay to identify small molecule agonists of the androgen receptor (AR) signaling pathway in the presence of an antagonist - cell viability counter screen (AID 1259379; active = well fitted curve in the direction sought with a large enough effect in the repeat runs; an effect the other way counts as inactive or inconclusive;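 note: MDA-kb2 human breast cancer cells carrying an MMTV luciferase reporter; series mostly up to about 92 µM; nearly all actives have a fitted effect of over 25% in size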)
Outline: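 Nilutamide-containing (3.0uM final) MDA-kb2 cultures, 3,000 cells/well, were treated with compounds across 15 concentrations. After 16 hr at 37C with no CO2, cell viability was determined by CellTiter-Fluor fluorescence in the luciferase assay wells.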

[5] = qHTS assay to identify small molecule agonists of the estrogen receptor beta (ER-beta) signaling pathway - cell viability counter screen (AID 1259380; active = well fitted curve in the direction sought with a large enough effect in the repeat runs; an effect the other way counts as inactive or inconclusive; note: nearly all actives have a fitted effect of over 30% in size)
Outline: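 Steps: plate ER-beta-UAS-bla HEK293T cells, rest 6 hr; add compounds in DMSO; incubate 16 hr at 37C, 5% CO2; add FRET substrate 2 hr; add CellTiter-Glo, wait 30 min at room temperature; read luminescence.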

[6] = qHTS assay to identify small molecule agonists or antagonists of the thyroid stimulating hormone receptor (TSHR) signaling pathway - wild type cell line counter screen (AID 1259384)
Outline: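 Wild-type HEK293 cells were plated 18 h at 37 C/5% CO2, pin-dosed with compound plus Ro20-1724 medium, held 30 min at room temperature, then given cAMP-d2 and anti-cAMP-cryptate; fluorescence was read after 1 h. Fifteen concentrations, triplicate.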

[7] = target: Thyrotropin receptor (Homo sapiens) (UniProt P16473); experiment: qHTS assay to identify small molecule antagonists of the thyroid stimulating hormone receptor (TSHR) signaling pathway (AID 1259385); note: nearly all actives have a fitted effect of over 20% in size
Outline: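 TSHR-HEK293 cells were plated and held 18 h at 37C/5% CO2, then given compound plus Ro20-1724 and stimulated with TSH at 1.5 ng/mL final. After 30 min at room temperature, cAMP was detected with cAMP-d2/anti-cAMP-cryptate (1 h) by fluorescence.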

[8] = qHTS assay to identify small molecule agonists of the estrogen receptor alpha (ER-alpha) signaling pathway in the presence of an antagonist - cell viability counter screen (AID 1259386; active = well fitted curve in the direction sought with a large enough effect in the repeat runs; an effect the other way counts as inactive or inconclusive;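 note: series mostly up to about 92 µM; cells exposed to compounds for 22 h at 37 °C before the viability read; nearly all actives have a fitted effect of over 30% in size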)
Outline: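 In this counter screen, compound effects on VM7Luc4E2 viability were tested in the presence of the antagonist ICI-182,780 at 10.0nM final. Compounds were dosed at 15 concentrations, exposure lasted 22hr, and the CellTiter-Fluor signal was read.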

[9] = target: Progesterone receptor (Homo sapiens) (UniProt P06401); experiment: qHTS assay to identify small molecule agonists of the progesterone receptor (PR) signaling pathway (AID 1346784); note: nearly all actives have a fitted effect of over 30% in size
Outline: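 PR-UAS-bla HEK 293T cells (beta-lactamase reporter under UAS) in 2% charcoal-stripped FBS, dosed with 23 nL compound after 6 hr, incubated 16hr at 37C. LiveBLAzer B/G FRET substrate added, fluorescence read after 2 hours.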

[10] = target: Progesterone receptor (Homo sapiens) (UniProt P06401); experiment: qHTS assay to identify small molecule antagonists of the progesterone receptor (PR) signaling pathway (AID 1346795; active = well fitted inhibition curve with a large enough effect in the signal ratio in the repeat runs, not every such curve was filed as active; the % refers to the signal ratio)
Outline: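 PR-UAS-bla HEK293T cells with beta-lactamase reporter under UAS control, in 2% charcoal-stripped FBS, treated with compounds plus 1 nM promegestone (R5020, final) for 16 hr at 37C. Read-out: FRET beta-lactamase substrate fluorescence after 2 hr at room temperature.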

[11] = qHTS assay to identify small molecule antagonists of the progesterone receptor (PR) signaling pathway - cell viability counter screen (AID 1346798; active = well fitted curve in the direction sought with a large enough effect in the repeat runs; an effect the other way counts as inactive or inconclusive; note: series mostly up to about 92 µM; nearly all actives have a fitted effect of over 50% in size)
Outline: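 PR-UAS-bla HEK293T cells, 3,000/well in 2% charcoal-stripped FBS medium, dosed with compounds plus R5020 agonist and incubated 16 h at 37C. Viability then measured in the same wells by CellTiter-Glo luminescence after 30 min at RT.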

[12] = qHTS assay to identify small molecule agonists of the progesterone receptor (PR) signaling pathway - cell viability counter screen (AID 1346799); note: nearly all actives have a fitted effect of over 45% in size
Outline: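 Counter screen in the PR-UAS-bla HEK293T wells (2% charcoal-stripped FBS, 16 h compound exposure at 37 C) after the bla read. CellTiter-Glo added, 30 min at room temperature, luminescence read as cell viability.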

[13] = qHTS assay to identify small molecule antagonists of the TGF-beta/Smad signaling pathway - cell viability counter screen (AID 1346824; active = well fitted curve in the direction sought with a large enough effect in the repeat runs; an effect the other way counts as inactive or inconclusive; note: nearly all actives have a fitted effect of over 50% in size)
Outline: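 SBE-bla HEK 293T cells were plated overnight at 37 C, then given compounds in DMSO plus TGF-beta1 (added as 0.25 ng/mL solution) for 5 hr. After the bla read, CellTiter-Glo was added to the same wells and luminescence read after 30 min at room temperature.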

[14] = qHTS assay to identify small molecule agonists of the TGF-beta/Smad signaling pathway - cell viability counter screen (AID 1346829; active = well fitted curve in the direction sought with a large enough effect in the repeat runs; an effect the other way counts as inactive or inconclusive; note: top concentration of the series differs between compounds; nearly all actives have a fitted effect of over 45% in size)
Outline: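 Here the cytotoxicity of library compounds is measured in SBE-bla HEK 293T cells treated for 5 hr, using CellTiter-Glo added to wells already read for the beta-lactamase reporter.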

[15] = qHTS assay to identify small molecule agonists of the TGF-beta/Smad signaling pathway (AID 1346859; active = well fitted activation curve with a large enough effect in the signal ratio in the repeat runs, not every such curve was filed as active; the % refers to the signal ratio; note: series mostly up to about 77 µM)
Outline: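 SBE-bla HEK293T cells plated overnight, then compound exposure for 5 h at 37 C. Beta-lactamase reporter read with LiveBLAzer B/G FRET substrate after 2 h at room temperature, fluorescence at 405 nm excitation, 460/530 nm emission.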

[16] = target: Thyrotropin-releasing hormone receptor (Homo sapiens) (UniProt P34981); experiment: qHTS assay to identify small molecule antagonists of the thyrotropin-releasing hormone receptor (TRHR) signaling pathway (AID 1346877; active = well fitted inhibition curve with a large enough effect in the repeat runs, not every such curve was filed as active; note: series mostly up to about 51 µM)
Outline: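 Kinetic fluorescence (3 min, 1 s resolution) following stimulation with TRH at 1 nM final; HEK293 cells bearing human TRHR; 5 min compound preincubation at RT; concentration-response over 15 points, triplicates.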

[17] = target: Thyrotropin-releasing hormone receptor (Homo sapiens) (UniProt P34981); experiment: qHTS assay to identify small molecule agonists of the thyrotropin-releasing hormone receptor (TRHR) signaling pathway (AID 1346891); note: series mostly up to about 58 µM
Outline: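 HEK293 cells expressing TRHR plated 18 h at 37 C/5% CO2, calcium dye-loaded 2 h at 37 C, then compound added (agonist mode); kinetic calcium fluorescence read 3 min at 1 s intervals; 15 concentrations in triplicate.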

[18] = target: Estrogen receptor (Homo sapiens) (UniProt P03372); experiment: qHTS assay to identify small molecule agonists of the estrogen receptor alpha (ER-alpha) signaling pathway in the presence of an antagonist (AID 1259383); note: nearly all actives have a fitted effect of over 15% in size; note: potency is the fitted concentration of half-maximal effect; for activation: top concentration of the series differs between compounds
Outline: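 Readout was ERE-driven luciferase luminescence in VM7Luc4E2 cells, which express full-length ER-alpha endogenously. Compounds were tested at 15 concentrations for 22hr alongside 10.0nM ICI-182,780 (final concentration).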

[19] = qHTS assay to identify small molecule antagonists of the estrogen receptor beta (ER-beta) signaling pathway - cell viability counter screen (AID 1259382; active = well fitted curve in the direction sought with a large enough effect in the repeat runs; an effect the other way counts as inactive or inconclusive; note: series mostly up to about 92 µM; nearly all actives have a fitted effect of over 55% in size)
Outline: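 Viability is scored by CellTiter-Glo luminescence (30 min, room temperature) in ER-beta-UAS-bla HEK293T wells already read for reporter fluorescence. Compound exposure lasts 16 hr at 37C alongside 1nM 17-beta-estradiol in charcoal-stripped serum medium.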
% is set by controls: 0 for no effect and ±100 for the full control effect.

Thyrotropin receptor (Homo sapiens), sequence (P16473 whole entry, looked up): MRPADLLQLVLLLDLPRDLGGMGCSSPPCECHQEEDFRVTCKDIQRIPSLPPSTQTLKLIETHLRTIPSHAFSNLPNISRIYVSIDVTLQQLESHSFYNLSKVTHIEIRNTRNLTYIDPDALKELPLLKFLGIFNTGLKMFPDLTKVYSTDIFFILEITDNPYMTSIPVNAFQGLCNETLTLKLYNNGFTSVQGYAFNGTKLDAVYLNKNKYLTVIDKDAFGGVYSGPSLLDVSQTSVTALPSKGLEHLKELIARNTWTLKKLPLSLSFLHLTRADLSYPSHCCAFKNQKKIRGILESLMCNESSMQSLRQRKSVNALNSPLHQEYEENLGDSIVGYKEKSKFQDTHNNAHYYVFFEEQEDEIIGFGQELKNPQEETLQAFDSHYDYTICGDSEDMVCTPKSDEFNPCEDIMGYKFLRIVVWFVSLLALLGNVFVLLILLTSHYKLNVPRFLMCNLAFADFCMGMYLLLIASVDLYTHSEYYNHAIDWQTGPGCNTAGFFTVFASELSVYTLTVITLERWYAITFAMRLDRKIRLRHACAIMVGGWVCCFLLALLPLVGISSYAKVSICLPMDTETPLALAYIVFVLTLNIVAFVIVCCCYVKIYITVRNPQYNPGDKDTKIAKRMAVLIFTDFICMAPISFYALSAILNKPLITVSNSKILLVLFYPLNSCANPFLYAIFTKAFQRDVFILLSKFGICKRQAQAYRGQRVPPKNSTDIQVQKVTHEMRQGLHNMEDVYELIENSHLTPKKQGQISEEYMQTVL
Estrogen receptor beta (Homo sapiens), sequence (Q92731 whole entry, looked up): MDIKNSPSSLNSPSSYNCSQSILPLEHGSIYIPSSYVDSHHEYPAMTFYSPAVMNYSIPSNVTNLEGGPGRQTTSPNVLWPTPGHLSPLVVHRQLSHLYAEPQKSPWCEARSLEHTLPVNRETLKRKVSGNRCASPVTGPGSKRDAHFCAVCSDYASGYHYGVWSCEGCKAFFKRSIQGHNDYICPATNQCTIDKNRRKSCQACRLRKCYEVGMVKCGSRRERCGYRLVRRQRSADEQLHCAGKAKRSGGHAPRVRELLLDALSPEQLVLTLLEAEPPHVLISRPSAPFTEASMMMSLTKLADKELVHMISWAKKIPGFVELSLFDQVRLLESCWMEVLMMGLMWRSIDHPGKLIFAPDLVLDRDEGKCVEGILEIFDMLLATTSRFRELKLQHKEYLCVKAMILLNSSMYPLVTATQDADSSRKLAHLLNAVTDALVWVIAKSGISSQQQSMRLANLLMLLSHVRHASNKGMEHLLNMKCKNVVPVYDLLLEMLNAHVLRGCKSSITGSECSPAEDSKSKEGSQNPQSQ
Progesterone receptor (Homo sapiens), sequence (P06401 whole entry, looked up): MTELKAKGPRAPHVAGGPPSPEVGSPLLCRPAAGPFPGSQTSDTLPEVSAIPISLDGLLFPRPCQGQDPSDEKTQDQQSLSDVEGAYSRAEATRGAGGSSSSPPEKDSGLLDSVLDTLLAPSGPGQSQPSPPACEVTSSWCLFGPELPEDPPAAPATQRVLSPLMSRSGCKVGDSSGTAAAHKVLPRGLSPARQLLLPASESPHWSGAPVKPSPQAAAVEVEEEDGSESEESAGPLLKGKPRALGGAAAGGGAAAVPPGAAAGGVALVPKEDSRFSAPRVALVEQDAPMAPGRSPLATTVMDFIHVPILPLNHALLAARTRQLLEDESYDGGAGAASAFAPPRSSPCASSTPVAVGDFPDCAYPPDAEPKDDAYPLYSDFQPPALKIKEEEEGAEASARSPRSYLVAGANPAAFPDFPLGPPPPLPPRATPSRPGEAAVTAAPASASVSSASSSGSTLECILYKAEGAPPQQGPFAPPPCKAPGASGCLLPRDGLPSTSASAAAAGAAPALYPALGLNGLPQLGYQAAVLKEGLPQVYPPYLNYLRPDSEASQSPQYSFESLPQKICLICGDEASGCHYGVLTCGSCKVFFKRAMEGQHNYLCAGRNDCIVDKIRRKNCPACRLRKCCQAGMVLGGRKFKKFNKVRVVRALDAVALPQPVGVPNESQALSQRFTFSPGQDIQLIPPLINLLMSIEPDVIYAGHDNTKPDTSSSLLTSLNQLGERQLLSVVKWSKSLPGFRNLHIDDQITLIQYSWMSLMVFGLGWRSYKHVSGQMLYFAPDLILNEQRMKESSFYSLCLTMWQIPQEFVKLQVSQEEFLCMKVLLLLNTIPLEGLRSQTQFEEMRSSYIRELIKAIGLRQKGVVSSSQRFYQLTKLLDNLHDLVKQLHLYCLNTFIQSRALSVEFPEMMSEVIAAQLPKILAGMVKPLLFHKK
Estrogen receptor (Homo sapiens), sequence (P03372 whole entry, looked up): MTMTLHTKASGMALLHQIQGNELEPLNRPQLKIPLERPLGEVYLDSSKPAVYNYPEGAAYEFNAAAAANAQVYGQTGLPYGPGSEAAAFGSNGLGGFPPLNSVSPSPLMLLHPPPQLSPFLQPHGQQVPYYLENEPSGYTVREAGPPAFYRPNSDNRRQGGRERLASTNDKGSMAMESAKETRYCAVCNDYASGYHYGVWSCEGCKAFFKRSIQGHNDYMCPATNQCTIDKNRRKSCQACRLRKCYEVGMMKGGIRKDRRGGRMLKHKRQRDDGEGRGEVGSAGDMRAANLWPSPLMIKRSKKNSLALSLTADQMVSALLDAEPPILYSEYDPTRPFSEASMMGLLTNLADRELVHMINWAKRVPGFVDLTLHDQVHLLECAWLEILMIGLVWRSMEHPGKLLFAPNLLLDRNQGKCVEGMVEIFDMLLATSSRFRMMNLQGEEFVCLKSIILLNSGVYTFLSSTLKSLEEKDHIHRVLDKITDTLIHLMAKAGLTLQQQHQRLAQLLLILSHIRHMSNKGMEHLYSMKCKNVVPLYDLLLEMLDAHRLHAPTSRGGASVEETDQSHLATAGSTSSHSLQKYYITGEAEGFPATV
Thyrotropin-releasing hormone receptor (Homo sapiens), sequence (P34981 whole entry, looked up): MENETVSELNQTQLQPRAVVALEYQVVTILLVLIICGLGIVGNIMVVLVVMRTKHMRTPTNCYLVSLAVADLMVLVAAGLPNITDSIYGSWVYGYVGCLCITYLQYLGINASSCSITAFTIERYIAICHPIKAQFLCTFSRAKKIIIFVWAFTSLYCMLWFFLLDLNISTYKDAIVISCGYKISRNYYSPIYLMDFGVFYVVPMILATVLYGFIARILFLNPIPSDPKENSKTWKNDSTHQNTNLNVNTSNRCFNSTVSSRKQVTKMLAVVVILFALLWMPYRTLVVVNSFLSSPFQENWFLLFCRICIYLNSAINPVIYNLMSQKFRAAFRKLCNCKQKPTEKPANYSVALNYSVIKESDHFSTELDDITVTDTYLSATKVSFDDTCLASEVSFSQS

C=C(C)CC(C)(C)C
inactive: Potency [1] | Potency [2] | Potency [3] | Potency [4] | Potency [5] | Potency [6] | Potency [7] | Potency [8] | Potency [9] | Potency [10] | Potency [11] | Potency [12] | Potency [13] | Potency [14] | Potency [15] | Potency [16] | outcome [17]

COc1ccc([C@@H]2CC(=O)c3c(O)cc(O[C@@H]4O[C@H](CO[C@@H]5O[C@@H](C)[C@H](O)[C@@H](O)[C@H]5O)[C@@H](O)[C@H](O)[C@H]4O)cc3O2)cc1OC
inactive: Potency [1] | Potency [2] | Potency [3] | Potency [4] | Potency [5] | Potency [18] | Potency [6] | Potency [7] | Potency [8] | Potency [9] | Potency [11] | Potency [12] | Potency [13] | Potency [14] | Potency [15] | Potency [16] | outcome [17]

Cc1ccc(Cl)cc1
inactive: Potency [1] | Potency [4] | Potency [5] | Potency [19] | Potency [18] | Potency [6] | Potency [7] | Potency [8] | Potency [9] | Potency [10] | Potency [11] | Potency [12] | Potency [13] | Potency [14] | Potency [15] | Potency [16] | outcome [17]

CCCCCCCCCCCC(=O)N(C)CC(=O)O
inactive: Potency [1] | Potency [2] | activity, negative = inhibition [3] 1.54% [at 8.39 µM] | activity change, negative = cytotoxicity [5] -3.5% [at 8.39 µM] | Potency [19] | Potency [18] | Potency [6] | Potency [7] | Potency [8] | Potency [9] | Potency [10] | activity change, negative = cytotoxicity [11] 0.0198% [at 8.39 µM] | Potency [12] | Potency [13] | Potency [14] | Potency [15]

CCCCCCCC(=O)O
26.3 µM (active) and inactive: Potency [18]
inactive: Potency [1] | Potency [2] | Potency [3] | Potency [4] | Potency [5] | Potency [8] | Potency [9] | Potency [11] | Potency [12] | Potency [13] | Potency [14] | Potency [15]

CCN(CC)CCNC(=O)c1ccc(N)cc1
inactive: Potency [1] | Potency [2] | Potency [3] | Potency [5] | Potency [19] | Potency [6] | Potency [7] | Potency [8] | Potency [9] | Potency [10] | Potency [11] | Potency [12] | Potency [14] | Potency [15]

CC(=O)Nc1ccc(CC(=O)O)cc1
inactive: Potency [1] | Potency [4] | Potency [5] | Potency [19] | Potency [18] | Potency [6] | Potency [7] | Potency [8] | Potency [9] | Potency [10] | Potency [11] | Potency [12] | Potency [13] | Potency [14] | Potency [15] | Potency [16] | outcome [17]

N#CCC(=O)O
inactive: Potency [2] | Potency [3] | Potency [4] | Potency [5] | Potency [18] | Potency [6] | Potency [7] | Potency [8] | Potency [9] | Potency [11] | Potency [12] | Potency [13] | Potency [14] | Potency [15] | Potency [16] | outcome [17]
inactive and 54.5 µM (active): Potency [1]

Nc1cccc(N)n1
inactive: Potency [1] | Potency [4] | Potency [5] | Potency [18] | Potency [6] | Potency [7] | Potency [8] | Potency [9] | Potency [10] | Potency [11] | Potency [12] | Potency [13] | Potency [14] | Potency [15]

OC1CCCCC1
inactive: Potency [1] | Potency [5] | Potency [19] | Potency [18] | Potency [6] | Potency [7] | Potency [8] | Potency [9] | Potency [10] | Potency [11] | Potency [12] | Potency [13] | Potency [14] | Potency [15]

CC1(C)C(=O)N(Cl)C(=O)N1Cl
inactive: Potency [1] | Potency [5] | Potency [19] | Potency [18] | Potency [6] | Potency [7] | Potency [8] | Potency [9] | Potency [10] | Potency [11] | Potency [12] | Potency [13] | Potency [14] | Potency [15] | Potency [16] | outcome [17]
